Data taken from PubChem BioAssay AID651658 (Broad Institute, 2012).
Values joined by “and” are separate entries in the source; they are usually repeats but may differ in a detail not shown here. Equal entries are not always repeated. The campaign covered roughly 340,000 compounds. About 5,100 (1.5%) were called active. The sample as a whole holds a higher share of actives than the screen did. A number with no mark means an inactive call.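 How the source made its calls: active means mean Tm shift, scaled 0 neutral to 100 positive control, at about 1.3% or above, every replicate too (limit read from the data); inconclusive means no clear call, values can overlap the other calls; inactive means the rest.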

Target: Fibroblast growth factor 22 (Homo sapiens) (UniProt Q9HCT0)
Sequence (Q9HCT0 whole entry, looked up): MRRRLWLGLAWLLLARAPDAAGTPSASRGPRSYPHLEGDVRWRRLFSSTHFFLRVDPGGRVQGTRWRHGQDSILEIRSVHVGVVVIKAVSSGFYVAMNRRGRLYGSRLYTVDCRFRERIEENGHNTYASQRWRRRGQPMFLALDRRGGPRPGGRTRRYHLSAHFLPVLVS
Experiment: FGF22 ligand-induced thermal stabilization – biophysical, thermal shift, single point, FGF22 synaptogenesis inhibitor project, primary screen (AID 651658)
Settings: recombinant FGF22 thermal shift, SYPRO orange fluorescence; at 9.99 µM; stronger effect = higher value; percent of sucrose octasulfate shift, DMSO zero

SMILES	activity (Tm shift, normalised)
Cc1noc(C)c1NC(=O)N(C)C[C@H]1OCCCC[C@H](C)Oc2ccc(NC(=O)Nc3ccc4c(c3)OCO4)cc2C(=O)N([C@H](C)CO)C[C@@H]1C	-0.482%
COc1ccc2c3c(n(C)c2c1)[C@@H](CO)N(C(=O)Nc1ccc(F)cc1)CC31CCN(C(=O)c2cccnc2)CC1	-0.306%
COc1cccc(S(=O)(=O)N2CCCCN3[C@H](CO)[C@H](c4ccc(-c5ccncc5)cc4)[C@H]3C2)c1	-0.25%
CO[C@@H]1CN(C)C(=O)c2ccc(NC(=O)Nc3c(C)noc3C)cc2OC[C@H](C)N(CC2CC2)C[C@H]1C	0.073%
CN(CC(=O)Nc1cccc(F)c1)C(=O)CC1CCCC1	0.042%
CNS(=O)(=O)c1ccc(C(=O)NCC(=O)NCCc2ccc3c(c2)OCCO3)cc1	0.051%
CCCOc1ccc(NC(=O)CC2C(=O)N(C)C(=S)N2Cc2ccc3c(c2)OCO3)cc1 (stereo unspecified)	2.52% (active)
COC(=O)c1ccc(CN2CCN(CCCc3ccccc3)C(CCO)C2)cc1 (stereo unspecified)	43.7% (active)
C[C@@H]1CN([C@H](C)CO)C(=O)Cc2cc(NC(=O)Cn3cnnn3)ccc2O[C@H]1CN(C)Cc1ccc(C(F)(F)F)cc1	1.38% (active)
CCCNC(=O)Nc1ccc2c(c1)C(=O)N(C)C[C@H](OC)[C@@H](C)CN(C)[C@@H](C)CO2	-0.468%
CC(=O)NCCc1ccc(S(=O)(=O)Nc2ccc(C)c(S(=O)(=O)N3CCOCC3)c2)cc1	-0.312%
Cc1cc(Cl)ccc1OCCCC(=O)Nc1cccc(-n2cnnn2)c1	0.032%
Cc1cc(C)cc(NC(=O)CCN2C(=O)c3ccccc3C2=O)c1	0.073%
COc1ccc(-c2cc(C(=O)NC(Cc3c[nH]c4ccccc34)C(=O)O)c(C)o2)cc1OC (stereo unspecified)	1.25%
C/C(=N\Nc1nc(N2CCOCC2)nc(N2CCOCC2)n1)c1ccc([N+](=O)[O-])cc1	0.46%
COc1ccc(C2=NN(C(=O)c3ccccc3C(=O)O)C(c3ccccc3O)C2)cc1 (stereo unspecified)	-0.24%
Cc1ccc2c(Cl)c(C(=O)Nc3nn[nH]n3)sc2c1	-0.027%
O=C(C[C@H]1C=C[C@H](NC(=O)Nc2cc(F)ccc2F)[C@H](CO)O1)Nc1ccccc1	0.041%
CCC(=O)N1C[C@@H](C)[C@@H](OC)CN(C)C(=O)c2ccc(NC(=O)c3ccccc3)cc2OC[C@H]1C	-0.17%
O=S(=O)(Oc1ccccc1C(=S)N1CCOCC1)c1ccc(Cl)cc1	0%
Cc1cc(Cl)ccc1OCCCC(=O)NCc1ccccn1	43.6% (active)
O=C(C[C@H]1CC[C@@H](NC(=O)c2ccc(F)cc2)[C@@H](CO)O1)NCc1ccncn1	-0.132%
CNC[C@H]1Oc2ncc(-c3ccccc3F)cc2C(=O)N([C@H](C)CO)C[C@H]1C	-0.078%
CC=Cc1ccc2n(c1=O)C[C@@H]1[C@@H](CO)[C@H](C(=O)N[C@H](C)c3ccccc3)N(C(=O)c3cnccn3)[C@H]21 (mixture of isomers)	-0.323%
CS(=O)(=O)c1ccc2nc(NC(=O)c3ccc(Cl)nc3)sc2c1	1.36% (active)
CCC1([N+](=O)[O-])COC(c2ccc(C(C)C)cc2)OC1 (stereo unspecified)	0.068%

SMILES	activity (Tm shift, normalised)
Cc1cccc(-c2ccc([C@@H]3[C@H](CO)N4CCCCN(C(=O)c5ccc6c(c5)OCO6)C[C@@H]34)cc2)c1	-0.344%
O=C(Cc1ccncc1)NCC[C@H]1CC[C@@H](NC(=O)Nc2ccc(Cl)cc2)[C@@H](CO)O1	-0.005%
Cc1ccc(NC(=O)Cn2c(C)csc2=O)cc1	-0.213%
O=C(NCCc1c[nH]c2ccccc12)C(=O)NCC1CCCO1 (stereo unspecified)	1.53% (active)
Cc1ccc(OCC(=O)Nc2ccc(N3CCN(C(=O)c4ccco4)CC3)cc2)c(C)c1	-0.015%
O=C(C[C@@H]1C=C[C@H](NC(=O)CN2CCOCC2)[C@@H](CO)O1)NC1CCC1	0.045%
COc1cccc(-c2ccc3c(c2)[C@H]2[C@H](CCN2C(=O)c2ccc(F)cc2)[C@@H](CO)N3)c1	-0.166%
COc1ccc(S(=O)(=O)N(C)C[C@@H]2Oc3ccc(NC(=O)CCN4CCOCC4)cc3CC(=O)N([C@@H](C)CO)C[C@@H]2C)cc1	-0.109%
O=C(NC(=S)N1CCc2ccccc21)c1ccco1	0.306%
CCC(CC)NC(=O)/C=C/c1cccc([N+](=O)[O-])c1	-0.166%
CCc1nnc(NS(=O)(=O)c2ccc(NC(=O)c3cccc(OC(F)(F)C(F)F)c3)cc2)s1	1.64% (active)
CCC(=O)Nc1ccc2c(c1)OC[C@H](C)N(C(=O)Cc1cccnc1)C[C@@H](C)[C@@H](OC)CN(C)C2=O	-0.218%
COc1ccc(NC(=O)O[C@@H](c2ccc(OCCO)cc2)[C@@H](C)CCO)cc1	-1.48%
COc1ccccc1C1CCN(c2ccc([N+](=O)[O-])cn2)CC1	0.136%
C/C=C/c1ccc(OCC(O)CN2CCCCCCC2)c(OC)c1 (stereo unspecified)	0.015%
Clc1ccc(C[n+]2cc(-c3ccccc3)n3c2CCC3)cc1	-0.249%
COc1ccc(CNC(=O)CN2C(=O)c3ccccc3S2(=O)=O)cc1	0.05%
O=C(NCC[C@@H]1CC[C@H](NC(=O)C2CC2)[C@H](CO)O1)c1cnccn1	0.118%
C[C@H](CO)N1C[C@H](C)[C@@H](CN(C)CC2CC2)Oc2ccc(NC(=O)CCCN(C)C)cc2CC1=O	-0.128%
N#C[C@@H]1[C@@H](c2ccc(-c3cccnc3)cc2)[C@H](CO)N1C(=O)Nc1ccc(F)cc1	0.238%
Cn1c(=O)n(C)c2cc(NS(=O)(=O)c3ccc(F)cc3)ccc21	43.1% (active)
CC=Cc1ccc2n(c1=O)C[C@H]1[C@H](CO)[C@@H](C(=O)NCc3ccncc3)N(Cc3cncnc3)[C@@H]21 (mixture of isomers)	-0.145%
O=C(CSc1nnc(-c2ccncc2)o1)NCc1ccc(Cl)cc1	43.9% (active)
O=C(N[C@H]1CC[C@@H](CCNS(=O)(=O)c2ccc(F)cc2)O[C@@H]1CO)c1ccccn1	0.123%
CCN(CC)C(=O)C(=O)Nc1cccc(Br)c1	43.2% (active)
C[C@H]1CN([C@@H](C)CO)S(=O)(=O)c2ccc(C#Cc3ccncc3)cc2O[C@@H]1CN(C)C(=O)Nc1ccc2c(c1)OCO2	0.074%

SMILES	activity (Tm shift, normalised)
O=C(C[C@H]1CC[C@H]2[C@@H](COC[C@@H](O)CN2S(=O)(=O)c2cccc(Cl)c2)O1)NC1CCCC1	-0.093%
CCCc1cn(CC[C@@H]2CC[C@@H](NC(=O)CCN3CCCCC3)[C@H](CO)O2)nn1	0.083%
C[C@H]1CN([C@@H](C)CO)C(=O)c2c(c3ccccc3n2C)-c2ccccc2CO[C@@H]1CN(C)Cc1ccc2c(c1)OCCN2C	-0.115%
Cc1noc(C)c1S(=O)(=O)N(C)C[C@@H]1Oc2ccc(NC(=O)Cn3cnnn3)cc2CC(=O)N([C@@H](C)CO)C[C@@H]1C	-0.13%
O=[N+]([O-])c1ccc(C=NN=Cc2ccc([N+](=O)[O-])cc2)cc1	0%
CN1C(=O)c2cc(NC(=O)c3cccc(F)c3)ccc2OC[C@@H]2O[C@@H](CC(=O)NCC3CCCCC3)CC[C@H]21	-0.226% and -0.131%
Cc1ccc(S(=O)(=O)N(C)C[C@@H]2Oc3cc(C4=CCCC4)ccc3S(=O)(=O)N([C@@H](C)CO)C[C@@H]2C)cc1	1.23% (active)
CCN(CC)S(=O)(=O)c1ccc(N2CCCC2)c(NS(=O)(=O)c2cccs2)c1	-0.637%
CNC[C@@H]1Oc2ccc(NC(=O)C3CCCCC3)cc2C(=O)N([C@@H](C)CO)C[C@H]1C	1.59% (active)
CO[C@@H]1CC[C@H]2CCN(C)C(=O)[C@@H](C)CN(C)C(=O)c3cccc(C#N)c3OC[C@@H]1O2	-0.102%
CN(C)C(=O)c1ccc(-c2ccc([C@@H]3[C@H](C#N)N(C(=O)C4CC4)[C@H]3CO)cc2)cc1	0.09%
C[C@@H]1CN([C@@H](C)CO)C(=O)c2cc(NC(=O)Nc3ccc4c(c3)OCO4)ccc2O[C@@H](C)CCCCO[C@@H]1CN(C)S(=O)(=O)c1cccs1	0.586%
CCC(C)(C)NC(=O)C(c1ccc(OC)cc1)N(C(=O)CCC(=O)Nc1cc(C)on1)c1ccc(OC)cc1OC (stereo unspecified)	0.006%
O=C(O)CCC(=O)N(Cc1ccccc1)Cc1ccccc1	-0.007%
COc1cc([N+](=O)[O-])ccc1NC(=O)CN1CCCC1	1.49% (active)
COc1ccccc1N(CC(=O)Nc1ccc(C(F)(F)F)cc1)S(C)(=O)=O	43.3% (active)
CCC(C)N(C(=O)CSc1nnnn1-c1ccccc1OC)C1CCS(=O)(=O)C1 (stereo unspecified)	-0.269%
CC(C)Oc1ccccc1C(=O)NC(CO)C(=O)O (stereo unspecified)	42.8%
CO[C@@H]1CN(C)C(=O)c2ccc(NC(=O)NC(C)C)cc2OC[C@H](C)N(Cc2ccc(-c3ccccn3)cc2)C[C@H]1C	0.425%
Cn1c2ccccc2c(=O)c2c(O)cccc21	43.7% (active)
c1ccc2cc3[nH]c(CN4CCCCC4)nc3cc2c1	-0.01%
CCC(=O)N1[C@@H](CO)[C@@H](c2ccccc2)C12CN(C(=O)Cc1ccccc1)C2	-0.201%
OC[C@@H]1Nc2ccc(-c3ccc(F)cc3)cc2[C@@H]2[C@H]1CCN2Cc1ccc(F)cc1	-0.323%
CCCCN(C(=O)/C=C/c1ccco1)c1c(N)n(CC(C)C)c(=O)[nH]c1=O	43.9% (active)
